Assay [1] deals with PRMT1 (protein arginine N-methyltransferase 1). In words: PRMT1 binders on small-molecule microarrays, primary screen, biochemical, small-molecule microarray, 635 nm fluorescence (AID 1088).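 Also: binding of Prmt1 protein to compounds spotted on small-molecule microarray slides.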 The settings on record: small-molecule microarray binding, higher = more signal.
Assay [2] in a line: yeast growth modulation, basal conditions, primary screen, YJM789 clinical isolate, OD600, 24 h (AID 1089).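 Also: growth of clinical yeast isolate S. cerevisiae YJM 789 seeded 1000 cells per well; test concentration not given here.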 Particulars: S. cerevisiae YJM789 growth, higher = more signal, called active from +8 up or from −8 down.
A short description of assay [3]: fission yeast growth modulation, primary screen, strain 972, OD600, 24 h, no modulator (AID 1090).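 Also: basal condition with compound alone and no growth modifier present; test concentration not given here.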 The settings on record: S. pombe 972 growth, higher = more signal, called active from +8 up or from −8 down.
Assay [4] in a line: S. cerevisiae growth modulation with rapamycin, primary screen, strain BY4716, OD600, 96 h (AID 1091). Also: test concentration not given here. The settings on record: higher = more signal, called active from +8 up or from −8 down.
For assay [5], the target named is Torsin-1A-interacting protein 2 (Homo sapiens) (UniProt Q8NFQ8). The experiment in a line: LULL1 binders on small-molecule microarray, primary screen, cell lysate, human LULL1 lysate, 635/667 nm fluorescence (AID 1092).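 Also: probe is lysate of COS7 cells overexpressing human LULL1; score merges per-feature 667 nm fluorescence with signal-to-noise.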 Particulars: hLULL1 lysate binding, 635 nm fluorescence, higher = more signal.
Assay [6] can be described thus: E. coli growth modulation, two-sided OD650, primary screen, E. coli filamentation project, strain DRC41, 24 h (AID 1093).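 Also: MC1000 strain lacking acrAB efflux and sulA so SOS filamentation is blocked; test concentration not given here.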 The settings on record: OD650, 24 h, higher = more signal, called active from +8 up or from −8 down.
Assay [7] in a line: small-molecule microarray binders of probe aLefty2, primary screen, biochemical, biotinylated probe, 635/667 nm fluorescence (AID 1094).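 Also: score merges spot fluorescence near 667 nm with spot signal-to-noise ratio.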 Particulars: higher = more signal.
The test system of assay [8] is Noggin (protein binding on small-molecule microarray). In words: Noggin binders on small-molecule microarray, primary screen, biochemical, 635/667 nm fluorescence (AID 1095).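 Also: score merges 667 nm feature fluorescence with signal to noise over triplicate slides.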 The settings on record: 635 nm fluorescence, higher = more signal.
Assay [9] concerns the target Neurogenic locus notch homolog protein 3 (Homo sapiens) (UniProt Q9UM47). In words: NOTCH3 binders on small-molecule microarray, primary screen, biochemical, 635/667 nm fluorescence (AID 1096). Particulars: NOTCH3 binding, 635 nm fluorescence, higher = more signal.
Assay [10] in a line: small-molecule microarray binders of probe aEGFR, primary screen, biochemical, biotinylated probe, 635/667 nm fluorescence (AID 1097).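 Also: probe is a biotinylated anti-EGFR antibody binding compounds printed on slides; score combines fluorescence near 667 nm and signal to noise of each spot.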 The settings on record: higher = more signal.
Assay [11] has as its system Plasmodium falciparum Sir2 (PF13_0152, Sir2A). In words: pfSir2 binders on small-molecule microarrays, primary screen, biochemical, small-molecule microarray, 635 nm fluorescence (AID 1098).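 Also: score merges spot fluorescence intensity with its signal-to-noise ratio.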 Particulars: small-molecule microarray binding, fluorescence 635 nm; higher = more signal.
Assay [12] is described as follows: small-molecule microarray binders of probe aDKK1, primary screen, biochemical, biotinylated probe, 635/667 nm fluorescence (AID 1099).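 Also: score merges 667nm spot fluorescence with signal to noise across triplicate slides; reference of the scale not given here.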 The settings on record: higher = more signal.
Assay [13] in a line: small-molecule microarray binders of probe aCHRDL2, primary screen, biochemical, biotinylated probe, 635/667 nm fluorescence (AID 1100). Particulars: higher = more signal.
Assay [14] can be described thus: splicing luciferase reporter signal modulators, primary screen, spliceosome inhibition project, cell-based, HEK293, splice +/- reporter (AID 1101).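 Also: HEK293 cells carrying a splicing-competent luciferase reporter gene; test concentration not given here.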 Particulars: luminescence, 24 h, higher = more signal, called active from +8 up or from −8 down.
Assay [15] has as its target Fibroblast growth factor 10 (Homo sapiens) (UniProt O15520). In words: FGF10 binders on small-molecule microarrays, primary screen, biochemical, small-molecule microarray, 635 nm fluorescence (AID 1102). Particulars: FGF10 binding, fluorescence 635 nm, higher = more signal.
Assay [16] has as its system glycogen synthase kinase-3 (GSK3A per assay name; protocol says GSK3B). The experiment in a line: GSK3 binders on small-molecule microarrays, primary screen, biochemical, small-molecule microarray, 635 nm fluorescence, GSK3A (AID 1103). Also: the record names both GSK3A and GSK3B. Particulars: small-molecule microarray binding, fluorescence 635 nm; higher = more signal.
The target in assay [17] is Epidermal growth factor receptor (Homo sapiens) (UniProt P00533). The experiment in a line: EGFR binders on small-molecule microarrays, primary screen, biochemical, small-molecule microarray, 635 nm fluorescence (AID 1104).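 Also: score merges 667 nm emission intensity with spot signal to noise over triplicate slides.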 The settings on record: EGFR binding, higher = more signal.
For assay [18], the target named is Follistatin-related protein 3 (Homo sapiens) (UniProt O95633). In words: FSTL3 binders on small-molecule microarrays, primary screen, biochemical, small-molecule microarray, 635 nm fluorescence (AID 1105).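 Also: score merges emission near 667 nm and signal to noise per printed spot across three slides.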 The settings on record: FSTL3 binding, higher = more signal.
Assay [19] has as its target Dickkopf-related protein 1 (Homo sapiens) (UniProt O94907). In words: DKK1 binders on small-molecule microarrays, primary screen, biochemical, small-molecule microarray, 635 nm fluorescence scan (AID 1106).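 Also: score merges emission near 667 nm with signal to noise over three replicate slides.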 Particulars: DKK1 binding, higher = more signal.
For assay [20], the system named is Inhibin beta A chain (activin A). The experiment in a line: INHBA (activin A) binders on microarrays, primary screen, biochemical, small-molecule microarray, 635 nm fluorescence scan (AID 1107).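 Also: mouse activin A protein probed at 4.33 µg/mL on printed slides; score merges bound-protein fluorescence near 667 nm with spot signal-to-noise.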 Particulars: small-molecule microarray binding, higher = more signal.

Structures are written as SMILES. Active and inactive are the calls of the source.

Torsin-1A-interacting protein 2 (Homo sapiens), sequence (Q8NFQ8 whole entry, looked up): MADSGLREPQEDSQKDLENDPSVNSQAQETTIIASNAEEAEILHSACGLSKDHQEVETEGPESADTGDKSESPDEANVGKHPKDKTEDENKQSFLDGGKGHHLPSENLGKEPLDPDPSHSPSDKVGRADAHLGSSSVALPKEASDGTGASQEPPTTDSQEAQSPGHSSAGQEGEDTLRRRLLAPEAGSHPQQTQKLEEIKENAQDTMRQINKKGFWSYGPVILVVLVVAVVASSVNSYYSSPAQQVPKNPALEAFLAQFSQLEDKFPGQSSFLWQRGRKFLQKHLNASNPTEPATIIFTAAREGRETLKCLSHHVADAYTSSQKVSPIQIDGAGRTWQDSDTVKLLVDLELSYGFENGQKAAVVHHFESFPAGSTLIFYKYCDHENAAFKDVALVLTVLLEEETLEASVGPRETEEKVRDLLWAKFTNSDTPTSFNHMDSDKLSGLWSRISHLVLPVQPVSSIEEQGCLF
Neurogenic locus notch homolog protein 3 (Homo sapiens), sequence (Q9UM47 whole entry, looked up): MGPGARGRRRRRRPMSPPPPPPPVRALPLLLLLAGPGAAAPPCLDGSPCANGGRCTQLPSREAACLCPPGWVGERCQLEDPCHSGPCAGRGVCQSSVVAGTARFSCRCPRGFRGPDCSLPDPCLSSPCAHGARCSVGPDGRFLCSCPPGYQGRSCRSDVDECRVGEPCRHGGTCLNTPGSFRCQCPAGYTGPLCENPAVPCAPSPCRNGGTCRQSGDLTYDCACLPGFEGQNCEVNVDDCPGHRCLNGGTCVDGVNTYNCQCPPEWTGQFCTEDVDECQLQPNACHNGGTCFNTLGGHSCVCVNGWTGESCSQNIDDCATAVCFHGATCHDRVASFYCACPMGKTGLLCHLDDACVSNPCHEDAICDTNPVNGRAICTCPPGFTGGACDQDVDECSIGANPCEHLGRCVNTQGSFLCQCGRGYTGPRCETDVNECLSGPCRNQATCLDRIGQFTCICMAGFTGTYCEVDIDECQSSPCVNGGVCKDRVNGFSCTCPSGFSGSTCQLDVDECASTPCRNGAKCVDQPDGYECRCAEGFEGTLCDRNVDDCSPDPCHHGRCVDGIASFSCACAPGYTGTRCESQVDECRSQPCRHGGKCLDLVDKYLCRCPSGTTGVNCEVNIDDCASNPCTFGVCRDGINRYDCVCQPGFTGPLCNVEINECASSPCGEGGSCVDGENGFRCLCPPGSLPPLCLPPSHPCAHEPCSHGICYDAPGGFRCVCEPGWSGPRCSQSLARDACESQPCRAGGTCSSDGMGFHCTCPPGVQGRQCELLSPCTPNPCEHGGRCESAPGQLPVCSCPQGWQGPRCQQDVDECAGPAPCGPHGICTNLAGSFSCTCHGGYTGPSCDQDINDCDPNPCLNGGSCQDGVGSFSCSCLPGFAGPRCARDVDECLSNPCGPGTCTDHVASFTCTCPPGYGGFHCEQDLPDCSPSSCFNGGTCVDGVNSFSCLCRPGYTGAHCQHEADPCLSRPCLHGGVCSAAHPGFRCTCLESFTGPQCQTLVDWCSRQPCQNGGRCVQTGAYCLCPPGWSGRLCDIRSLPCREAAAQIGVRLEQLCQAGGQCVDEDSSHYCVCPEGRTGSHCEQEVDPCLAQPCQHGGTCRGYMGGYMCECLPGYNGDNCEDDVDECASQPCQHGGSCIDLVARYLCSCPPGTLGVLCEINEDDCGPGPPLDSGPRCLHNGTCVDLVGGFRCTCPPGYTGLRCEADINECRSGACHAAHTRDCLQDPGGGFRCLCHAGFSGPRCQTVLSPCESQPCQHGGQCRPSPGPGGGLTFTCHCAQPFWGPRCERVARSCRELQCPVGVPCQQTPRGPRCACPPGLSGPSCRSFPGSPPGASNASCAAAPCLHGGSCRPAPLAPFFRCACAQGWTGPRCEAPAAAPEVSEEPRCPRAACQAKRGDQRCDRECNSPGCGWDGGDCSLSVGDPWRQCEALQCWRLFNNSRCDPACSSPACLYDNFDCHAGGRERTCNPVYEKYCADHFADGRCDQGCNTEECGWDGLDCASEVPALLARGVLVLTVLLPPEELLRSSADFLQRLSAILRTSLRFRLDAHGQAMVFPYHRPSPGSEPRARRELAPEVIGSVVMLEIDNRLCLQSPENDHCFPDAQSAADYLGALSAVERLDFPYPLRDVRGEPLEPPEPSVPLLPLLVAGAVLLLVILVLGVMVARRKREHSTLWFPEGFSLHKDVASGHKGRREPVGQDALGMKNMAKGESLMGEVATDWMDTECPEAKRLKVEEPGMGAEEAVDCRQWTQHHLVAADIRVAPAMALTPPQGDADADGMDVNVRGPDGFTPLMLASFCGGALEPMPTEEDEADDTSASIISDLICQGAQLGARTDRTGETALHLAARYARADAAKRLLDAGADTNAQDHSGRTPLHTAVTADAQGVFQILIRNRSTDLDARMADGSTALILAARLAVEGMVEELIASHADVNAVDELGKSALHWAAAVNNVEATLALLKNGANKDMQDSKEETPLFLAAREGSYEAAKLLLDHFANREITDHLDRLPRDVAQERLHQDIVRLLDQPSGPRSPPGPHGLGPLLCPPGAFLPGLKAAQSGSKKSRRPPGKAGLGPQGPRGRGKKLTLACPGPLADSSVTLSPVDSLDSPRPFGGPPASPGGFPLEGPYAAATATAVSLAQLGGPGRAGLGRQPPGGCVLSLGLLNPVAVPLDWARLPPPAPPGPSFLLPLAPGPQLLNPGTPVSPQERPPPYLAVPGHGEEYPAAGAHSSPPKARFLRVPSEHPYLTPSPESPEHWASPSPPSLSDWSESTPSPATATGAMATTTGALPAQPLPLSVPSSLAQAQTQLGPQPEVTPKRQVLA
Fibroblast growth factor 10 (Homo sapiens), sequence (O15520 whole entry, looked up): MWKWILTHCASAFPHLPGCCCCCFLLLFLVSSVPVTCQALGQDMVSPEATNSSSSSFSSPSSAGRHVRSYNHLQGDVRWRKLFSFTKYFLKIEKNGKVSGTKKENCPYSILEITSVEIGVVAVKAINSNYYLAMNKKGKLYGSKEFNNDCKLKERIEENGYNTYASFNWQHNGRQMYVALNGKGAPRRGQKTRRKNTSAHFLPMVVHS
Epidermal growth factor receptor (Homo sapiens), sequence (P00533 whole entry, looked up): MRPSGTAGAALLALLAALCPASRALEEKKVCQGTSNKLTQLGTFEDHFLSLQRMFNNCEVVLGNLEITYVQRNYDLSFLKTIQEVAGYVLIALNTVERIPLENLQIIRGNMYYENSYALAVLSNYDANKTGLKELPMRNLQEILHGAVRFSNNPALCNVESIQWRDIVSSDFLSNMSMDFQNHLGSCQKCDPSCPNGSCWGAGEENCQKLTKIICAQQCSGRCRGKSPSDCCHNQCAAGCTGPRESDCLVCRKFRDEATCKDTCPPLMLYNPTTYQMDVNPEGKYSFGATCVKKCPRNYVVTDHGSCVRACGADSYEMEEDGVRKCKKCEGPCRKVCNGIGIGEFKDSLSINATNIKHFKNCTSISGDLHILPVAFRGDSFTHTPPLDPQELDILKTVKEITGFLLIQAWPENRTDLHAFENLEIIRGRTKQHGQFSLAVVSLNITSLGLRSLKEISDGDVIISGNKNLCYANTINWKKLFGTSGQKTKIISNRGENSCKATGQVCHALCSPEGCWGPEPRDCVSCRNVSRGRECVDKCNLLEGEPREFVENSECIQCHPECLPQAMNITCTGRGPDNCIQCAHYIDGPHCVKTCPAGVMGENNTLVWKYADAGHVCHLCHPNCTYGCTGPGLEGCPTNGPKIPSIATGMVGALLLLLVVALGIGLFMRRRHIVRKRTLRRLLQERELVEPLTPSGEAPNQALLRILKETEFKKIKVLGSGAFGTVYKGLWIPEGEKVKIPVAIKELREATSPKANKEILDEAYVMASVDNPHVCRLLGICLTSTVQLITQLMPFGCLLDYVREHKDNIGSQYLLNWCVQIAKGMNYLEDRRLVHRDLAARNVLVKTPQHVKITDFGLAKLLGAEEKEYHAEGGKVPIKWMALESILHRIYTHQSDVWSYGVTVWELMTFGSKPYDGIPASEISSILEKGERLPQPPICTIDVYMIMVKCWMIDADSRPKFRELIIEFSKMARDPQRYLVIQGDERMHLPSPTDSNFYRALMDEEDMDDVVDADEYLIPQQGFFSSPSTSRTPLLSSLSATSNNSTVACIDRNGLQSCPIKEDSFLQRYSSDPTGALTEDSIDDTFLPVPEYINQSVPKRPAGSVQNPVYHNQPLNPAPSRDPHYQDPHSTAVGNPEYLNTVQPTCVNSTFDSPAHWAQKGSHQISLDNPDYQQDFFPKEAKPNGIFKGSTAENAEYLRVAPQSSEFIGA
Follistatin-related protein 3 (Homo sapiens), sequence (O95633 whole entry, looked up): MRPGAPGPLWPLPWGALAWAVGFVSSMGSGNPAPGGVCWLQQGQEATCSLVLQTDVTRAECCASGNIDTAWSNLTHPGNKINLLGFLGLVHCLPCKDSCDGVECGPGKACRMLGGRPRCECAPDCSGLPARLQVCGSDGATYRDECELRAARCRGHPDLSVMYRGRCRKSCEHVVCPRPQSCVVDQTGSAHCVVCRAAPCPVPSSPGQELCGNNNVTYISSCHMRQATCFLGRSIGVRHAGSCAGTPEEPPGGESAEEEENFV
Dickkopf-related protein 1 (Homo sapiens), sequence (O94907 whole entry, looked up): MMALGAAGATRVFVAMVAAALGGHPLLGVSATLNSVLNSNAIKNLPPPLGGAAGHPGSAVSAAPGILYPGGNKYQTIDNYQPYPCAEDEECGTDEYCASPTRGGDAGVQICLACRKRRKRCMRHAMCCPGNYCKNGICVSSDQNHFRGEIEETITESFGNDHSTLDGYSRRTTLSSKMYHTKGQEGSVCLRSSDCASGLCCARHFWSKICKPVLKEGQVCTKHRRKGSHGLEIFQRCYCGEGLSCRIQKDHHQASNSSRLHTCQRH

`C=C(C)[C@@H]1CC=C(C(O)C2C=CC3C(=O)NC(=O)C3N2Nc2ccccn2)CC1` (stereo not given in full): the composite z-score was 1.55 in assay [1]; 2.76 in [5]; 0.607 in [7]; 1.9 in assay [8]; 1.02 in assay [9]; 0.641 in assay [10]. Moreover, the composite z-score in [11] came to 1.66; in assay [12], 0.946; in assay [13] it was 0.287; in assay [15] it was 1.14; in [16] it was 1.32; in assay [17] it was 1.88. Besides, the composite z-score came to 1.65 in assay [18], 2.16 in [19] and 1.81 in assay [20]. The z-score in [2] is 0.0118 (inactive); in assay [3], 0.514 (inactive); in assay [4] it was -0.285 (inactive); in [6], -0.953 (inactive); in [14], 1.1 (inactive).
Turning to `COc1ccc([Si](C)(C)[C@H]2[C@H](CCO)O[C@@]3(C(=O)N(Cc4ccc(N5CCCCC5=O)cc4)c4ccccc43)[C@@H]2C)cc1`, the composite z-score in [1] is 1.54; in [5] it was 1.88; in [7], -0.116; in [8] it was 0.993; in assay [9], 1.07; in assay [10], -0.0288. In addition, the composite z-score in assay [11] was found to be 1.36; in assay [12], 0.175; in assay [13], 0.37; in assay [15], 0.345; in assay [16] it was 0.642; in assay [17], 0.122. For the same molecule, the composite z-score was 0.55 in [18], 0.236 in assay [19] and 0.766 in assay [20]. In addition, the z-score in assay [2] is -0.025 (inactive); in assay [3], -0.717 (inactive); in assay [4], 2.28 (inactive); in assay [6] it was 1.9 (inactive); in assay [14] it was 1.23 (inactive).
For `Cc1ccc(S[C@]2(C(=O)NC3CC3)CC(=O)N(Cc3cc(C(F)(F)F)cc(C(F)(F)F)c3)[C@@H]2c2ccc(CO)cc2)cc1`, the composite z-score in assay [1] is 1.55; in [5], 2.27; in [7], -0.213; in assay [8] it was 0.756; in assay [9], 0.58; in [10], -0.0772. The composite z-score in assay [11] was 0.259; in assay [12], -0.212; in assay [13], 0.0275; in assay [15], 0.295; in assay [16] it was 0.57; in assay [17], 0.196. In addition, the composite z-score in assay [18] is 0.811; in assay [19] it was 0.245; in assay [20], 0.709. The z-score is -1.18 (inactive) in assay [2]; -1.51 (inactive) in assay [3]; -2.53 (inactive) in assay [4]; -0.83 (inactive) in assay [6]; 0.434 (inactive) in [14].
Turning to `O=C1c2ccccc2[C@](Cc2ccccc2I)(C(=O)NCc2ccccc2)[C@H](c2ccc(CO)cc2)N1Cc1ccccc1C(F)(F)F`, the composite z-score in [1] was 1.27; in [5], 2.44; in [7], -0.0345; in assay [8], -1.05; in assay [9], -0.785; in [10] it was -0.179. Further, the composite z-score in assay [11] is 0.74; in [12], 0.606; in assay [13], 1.11; in assay [15], -0.881; in assay [16], -1.42; in assay [17], -1.39. Besides, the composite z-score in assay [18] is -1.27; in assay [19], -2.07; in assay [20], 0.623. Moreover, the z-score was 0.417 (inactive) in assay [2]; -1.05 (inactive) in assay [3]; 0.304 (inactive) in [4]; 1.03 (inactive) in assay [6]; -0.984 (inactive) in [14].
Take `C=CCN1C(=O)[C@]2(O[C@H](CCn3cc(CCO)nn3)[C@@H]([Si](C)(C)c3ccc(OC)cc3)[C@@H]2C)c2cc(NC(=O)c3ccc(OC)cc3)ccc21`: the composite z-score in assay [1] was 1.25; in [5] it was 0.807; in assay [7] it was 0.205; in [8] it was 1.03; in assay [9], 0.527; in assay [10] it was -0.109. The composite z-score in assay [11] was 0.799; in assay [12], 0.717; in [13], 0.794; in assay [15] it was 0.515; in assay [16], 1.23; in assay [17], 0.384. The results for the composite z-score in [18], in [19] and in assay [20] were 0.876, 0.863 and 1.63, respectively. For the same molecule, the z-score in assay [2] was 1.46 (inactive); in assay [3] it was -1.22 (inactive); in assay [4], 1.81 (inactive); in [6] it was 1.94 (inactive); in [14], 0.0559 (inactive).

The record behind these values is PubChem BioAssay.
